# The whole screen tested about 5,500 compounds, of which about 2,000 (36%) were called active. About 18% were inconclusive and are not listed. Some of the results follow. A number with no mark means an inactive call. No stated cut-off is given here; in the data, active means normalized growth mostly below about 0.91 (no sharp cut-off); inconclusive means no clear call, values can overlap the other calls; inactive means mostly above about 0.92.
# Test: chemical genetic growth profiling, strain panel (AID 1159580);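 further: tested at 20 µM; growth read once vehicle control cultures reached saturation at 30 °C; 1 = growth at the plate median or of vehicle wells; lower values mean less growth of the strain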
# Details: growth OD
# [1] = S. cerevisiae deletion strains, locus YAL013W, strain DEP1, active compounds read low
# [2] = S. cerevisiae deletion strains, locus YBR229C, strain ROT2, active compounds read low
# [3] = S. cerevisiae deletion strains, locus YDL101C, strain DUN1, active compounds read low
# [4] = S. cerevisiae deletion strains, locus YDR150W, strain NUM1, active compounds read low
# [5] = S. cerevisiae deletion strains, locus YEL061C, strain CIN8, active compounds read low
# [6] = S. cerevisiae deletion strains, locus YGR078C, strain PAC10, active compounds read low
# [7] = S. cerevisiae deletion strains, locus YHR030C, strain SLT2, active compounds read low
# [8] = S. cerevisiae deletion strains, locus YHR087W, strain rtc3, active compounds read low
# [9] = S. cerevisiae deletion strains, locus YJR043C, strain POL32, active compounds read low
# [10] = S. cerevisiae deletion strains, locus YJR075W, strain HOC1, active compounds read low
# [11] = S. cerevisiae deletion strains, locus YKL190W, strain CNB1, active compounds read low
# [12] = S. cerevisiae deletion strains, locus YLR039C, strain RIC1, active compounds read low
# [13] = S. cerevisiae deletion strains, locus YLR058C, strain SHM2 (second series), active compounds read low
# [14] = S. cerevisiae deletion strains, locus YLR085C, strain ARP6, active compounds read low
# [15] = S. cerevisiae deletion strains, locus YLR262C, strain YPT6, active compounds read low
# [16] = S. cerevisiae deletion strains, locus YML094W, strain GIM5, active compounds read low
# [17] = S. cerevisiae deletion strains, locus YMR219W, strain ESC1, active compounds read low
# [18] = S. cerevisiae deletion strains, locus YMR263W, strain SAP30, active compounds read low
# [19] = S. cerevisiae deletion strains, locus YNL153C, strain GIM3, active compounds read low
# [20] = S. cerevisiae deletion strains, locus YNL298W, strain CLA4 (second series), active compounds read low
# [21] = S. cerevisiae deletion strains, locus YNL322C, strain KRE1, active compounds read low
# [22] = S. cerevisiae deletion strains, locus YNR030W, strain Alg12, active compounds read low
# [23] = S. cerevisiae deletion strains, locus YPL055C, strain LGE1, active compounds read low
# [24] = S. cerevisiae deletion strains, locus YPL241C, strain CIN2, active compounds read low
# [25] = S. cerevisiae deletion strains, locus YPR135W, strain CTF4, active compounds read low
# [26] = S. cerevisiae strains, strain wild type, active compounds read low
# [27] = S. cerevisiae deletion strains, locus YAL040C, strain CLN3, active compounds read low
# [28] = S. cerevisiae deletion strains, locus YER002W, strain NOP16, active compounds read low
# [29] = S. cerevisiae deletion strains, locus YNL175C, strain NOP13, active compounds read low
# [30] = S. cerevisiae deletion strains, locus YNL197C, strain WHI3, active compounds read low
# [31] = S. cerevisiae deletion strains, locus YNL224C, strain SQS1, active compounds read low
# [32] = S. cerevisiae deletion strains, locus YOR083W, strain WHI5 (second series), active compounds read low
compound,measurement,setting,value
CC(C)(C)c1nccc(-c2nn(-c3ccc(F)cc3)ccc2=O)n1,normalized growth,[1],0.991
same,normalized growth,[2],0.988
same,normalized growth,"S. cerevisiae deletion strains, locus YCL061C, strain MRC1, active compounds read low",1.02
same,normalized growth,[3],1.03
same,normalized growth,"S. cerevisiae deletion strains, locus YDL134C, strain PPH21, active compounds read low",0.994
same,normalized growth,[4],0.9
same,normalized growth,[5],1.01
same,normalized growth,[6],1.01
same,normalized growth,[7],1.02
same,normalized growth,[8],0.985
same,normalized growth,"S. cerevisiae deletion strains, locus YJL187C, strain SWE1, active compounds read low",1.03
same,normalized growth,[9],1
same,normalized growth,[10],1.03
same,normalized growth,[11],1.01
same,normalized growth,[12],0.99
same,normalized growth,[13],1
same,normalized growth,[14],1.15
same,normalized growth,[15],0.974
same,normalized growth,[16],1
same,normalized growth,[17],1
same,normalized growth,[18],0.995
same,normalized growth,[19],1.02
same,normalized growth,[20],1.03
same,normalized growth,[21],1
same,normalized growth,[22],0.999
same,normalized growth,"S. cerevisiae deletion strains, locus YOL006C, strain TOP1, active compounds read low",1.09
same,normalized growth,[23],0.949
same,normalized growth,[24],1.04
same,normalized growth,[25],0.869
same,normalized growth,[26],0.99
COc1ccc2[nH]c3c(c2c1)CCNC3,normalized growth,[27],0.974
same,normalized growth,[28],1.02
same,normalized growth,"S. cerevisiae deletion strains, locus YGR229C, strain SMI1, active compounds read low",1.05
same,normalized growth,[10],1.01
same,normalized growth,"S. cerevisiae deletion strains, locus YNL128W, strain TEP1, active compounds read low",0.996
same,normalized growth,[19],0.983
same,normalized growth,[29],0.985
same,normalized growth,[30],0.983
same,normalized growth,[31],1.01
same,normalized growth,[32],0.996
same,normalized growth,[23],1
same,normalized growth,[24],0.981
Brc1ccc2[nH]c3c(c2c1)CCC3,normalized growth,"S. cerevisiae deletion strains, locus YAR019C, strain CDC15, active compounds read low",0.954
same,normalized growth,"S. cerevisiae deletion strains, locus YBL105C, strain PKC1, active compounds read low",0.955
same,normalized growth,"S. cerevisiae deletion strains, locus YBR135W, strain CKS1, active compounds read low",0.934
same,normalized growth,"S. cerevisiae deletion strains, locus YBR136W, strain MEC1, active compounds read low",0.945
same,normalized growth,"S. cerevisiae deletion strains, locus YBR160W, strain CDC28, active compounds read low",0.949
same,normalized growth,"S. cerevisiae deletion strains, locus YDL017W, strain CDC7, active compounds read low",0.962
same,normalized growth,"S. cerevisiae deletion strains, locus YDL028C, strain MPS1, active compounds read low",0.937
same,normalized growth,[3],0.966
same,normalized growth,"S. cerevisiae deletion strains, locus YDL108W, strain KIN28, active compounds read low",0.932
same,normalized growth,"S. cerevisiae deletion strains, locus YDL132W, strain cdc53, active compounds read low",0.962
same,normalized growth,"S. cerevisiae deletion strains, locus YDL214C, strain PRR2, active compounds read low",0.69 (active)
same,normalized growth,"S. cerevisiae deletion strains, locus YDR052C, strain DBF4, active compounds read low",0.975
same,normalized growth,"S. cerevisiae deletion strains, locus YDR054C, strain cdc34, active compounds read low",0.97
same,normalized growth,"S. cerevisiae deletion strains, locus YDR226W, strain ADK1, active compounds read low",0.96
same,normalized growth,"S. cerevisiae deletion strains, locus YDR477W, strain SNF1, active compounds read low",0.712
same,normalized growth,"S. cerevisiae deletion strains, locus YER123W, strain YCK3, active compounds read low",0.609 (active)
same,normalized growth,"S. cerevisiae deletion strains, locus YER133W, strain GLC7, active compounds read low",0.668 (active)
same,normalized growth,"S. cerevisiae deletion strains, locus YFL009W, strain cdc4, active compounds read low",0.946
same,normalized growth,"S. cerevisiae deletion strains, locus YFL029C, strain CAK1, active compounds read low",0.942
same,normalized growth,"S. cerevisiae deletion strains, locus YFR003C, strain YPI1, active compounds read low",0.952
same,normalized growth,"S. cerevisiae deletion strains, locus YFR019W, strain FAB1, active compounds read low",0.759 (active)
same,normalized growth,"S. cerevisiae deletion strains, locus YFR028C, strain CDC14, active compounds read low",0.969
same,normalized growth,"S. cerevisiae deletion strains, locus YGR040W, strain KSS1, active compounds read low",0.716
same,normalized growth,"S. cerevisiae deletion strains, locus YGR052W, strain FMP48, active compounds read low",0.595 (active)
same,normalized growth,"S. cerevisiae deletion strains, locus YGR092W, strain DBF2, active compounds read low",0.621
same,normalized growth,[7],0.344 (active)
same,normalized growth,"S. cerevisiae deletion strains, locus YHR079C, strain IRE1, active compounds read low",0.151 (active)
same,normalized growth,"S. cerevisiae deletion strains, locus YHR082C, strain KSP1, active compounds read low",0.587 (active)
same,normalized growth,"S. cerevisiae deletion strains, locus YHR205W, strain SCH9, active compounds read low",0.666
same,normalized growth,"S. cerevisiae deletion strains, locus YIL147C, strain SLN1, active compounds read low",0.947
same,normalized growth,"S. cerevisiae deletion strains, locus YJL095W, strain BCK1, active compounds read low",0.467 (active)
same,normalized growth,"S. cerevisiae deletion strains, locus YJL128C, strain PBS2, active compounds read low",0.915
same,normalized growth,"S. cerevisiae deletion strains, locus YJL157C, strain FAR1, active compounds read low",0.74
same,normalized growth,"S. cerevisiae deletion strains, locus YJR016C, strain ILV3, active compounds read low",0.946
same,normalized growth,"S. cerevisiae deletion strains, locus YJR066W, strain TOR1 (second series), active compounds read low",0.67
same,normalized growth,"S. cerevisiae deletion strains, locus YJR066W, strain TOR1, active compounds read low",0.541
same,normalized growth,"S. cerevisiae deletion strains, locus YKL048C, strain ELM1, active compounds read low",0.769 (active)
same,normalized growth,"S. cerevisiae deletion strains, locus YKL067W, strain YNK1, active compounds read low",0.723 (active)
same,normalized growth,"S. cerevisiae deletion strains, locus YKL101W, strain HSL1, active compounds read low",0.747
same,normalized growth,"S. cerevisiae deletion strains, locus YKL193C, strain SDS22, active compounds read low",0.937
same,normalized growth,"S. cerevisiae deletion strains, locus YKL203C, strain TOR2, active compounds read low",0.762
same,normalized growth,"S. cerevisiae deletion strains, locus YLR113W, strain HOG1, active compounds read low",0.44 (active)
same,normalized growth,"S. cerevisiae deletion strains, locus YLR133W, strain CKI1, active compounds read low",0.805
same,normalized growth,"S. cerevisiae deletion strains, locus YLR403W, strain SFP1, active compounds read low",0.757
same,normalized growth,"S. cerevisiae deletion strains, locus YML070W, strain DAK1, active compounds read low",0.651 (active)
same,normalized growth,"S. cerevisiae deletion strains, locus YMR001C, strain CDC5, active compounds read low",0.94
same,normalized growth,"S. cerevisiae deletion strains, locus YMR205C, strain PFK2 (second series), active compounds read low",0.784
same,normalized growth,"S. cerevisiae deletion strains, locus YMR277W, strain FCP1, active compounds read low",0.948
same,normalized growth,"S. cerevisiae deletion strains, locus YNL006W, strain LST8, active compounds read low",0.938
same,normalized growth,"S. cerevisiae deletion strains, locus YNL020C, strain ARK1, active compounds read low",0.795
same,normalized growth,"S. cerevisiae deletion strains, locus YNL161W, strain CBK1, active compounds read low",0.942
same,normalized growth,"S. cerevisiae deletion strains, locus YNL183C, strain NPR1, active compounds read low",0.519 (active)
same,normalized growth,"S. cerevisiae deletion strains, locus YNL207W, strain RIO2, active compounds read low",0.926
same,normalized growth,"S. cerevisiae deletion strains, locus YNL222W, strain SSU72, active compounds read low",0.936
same,normalized growth,"S. cerevisiae deletion strains, locus YNL307C, strain MCK1 (second series), active compounds read low",0.695
same,normalized growth,"S. cerevisiae deletion strains, locus YOL078W, strain AVO1, active compounds read low",0.942
same,normalized growth,"S. cerevisiae deletion strains, locus YOL136C, strain PFK27, active compounds read low",0.625 (active)
same,normalized growth,"S. cerevisiae deletion strains, locus YOR061W, strain CKA2, active compounds read low",0.76
same,normalized growth,"S. cerevisiae deletion strains, locus YOR119C, strain RIO1, active compounds read low",0.729
same,normalized growth,"S. cerevisiae deletion strains, locus YOR231W, strain MKK1, active compounds read low",0.56 (active)
same,normalized growth,"S. cerevisiae deletion strains, locus YOR329C, strain SCD5, active compounds read low",0.948
same,normalized growth,"S. cerevisiae deletion strains, locus YPL031C, strain PHO85, active compounds read low",0.647 (active)
same,normalized growth,"S. cerevisiae deletion strains, locus YPL153C, strain RAD53, active compounds read low",0.653 (active)
same,normalized growth,"S. cerevisiae deletion strains, locus YPL204W, strain HRR25, active compounds read low",0.642 (active)
same,normalized growth,"S. cerevisiae deletion strains, locus YPL209C, strain IPL1, active compounds read low",0.938
same,normalized growth,"S. cerevisiae deletion strains, locus YPL256C, strain CLN2, active compounds read low",0.472 (active)
same,normalized growth,"S. cerevisiae deletion strains, locus YPR025C, strain CCL1, active compounds read low",0.94
same,normalized growth,"S. cerevisiae deletion strains, locus YPR106W, strain ISR1, active compounds read low",0.94
same,normalized growth,"S. cerevisiae deletion strains, locus YPR111W, strain DBF20, active compounds read low",0.945
same,normalized growth,"S. cerevisiae deletion strains, strain NNK1, active compounds read low",0.926
same,normalized growth,"S. cerevisiae deletion strains, strain TSCII, active compounds read low",0.931
Cc1ccc2[nH]c3c(c2c1)CCCC3,normalized growth,[1],0.853 (active)
same,normalized growth,[2],0.544 (active)
same,normalized growth,[3],0.778 (active)
same,normalized growth,[4],0.911
same,normalized growth,[5],0.738 (active)
same,normalized growth,[6],0.781 (active)
same,normalized growth,[7],0.377 (active)
same,normalized growth,[8],0.762 (active)
same,normalized growth,[9],0.869 (active)
same,normalized growth,[10],0.636 (active)
same,normalized growth,[11],0.989
same,normalized growth,[12],0.259 (active)
same,normalized growth,[13],0.867 (active)
same,normalized growth,[14],0.696 (active)
same,normalized growth,[15],0.224 (active)
same,normalized growth,[16],0.664 (active)
same,normalized growth,[17],0.828 (active)
same,normalized growth,[18],0.867 (active)
same,normalized growth,[19],0.807 (active)
same,normalized growth,[20],0.578 (active)
same,normalized growth,[21],0.949
same,normalized growth,[22],0.669 (active)
same,normalized growth,[23],0.822 (active)
same,normalized growth,[24],0.722 (active)
same,normalized growth,[25],0.477 (active)
same,normalized growth,[26],0.904 (active)
O=C1Cc2c([nH]c3ccc(Br)cc23)-c2ccccc2N1,normalized growth,[27],0.964
same,normalized growth,"S. cerevisiae deletion strains, locus YCL061C, strain MRC1 (second series), active compounds read low",0.991
same,normalized growth,[4],0.989
same,normalized growth,"S. cerevisiae deletion strains, locus YDR363W, strain ESC2, active compounds read low",1.03
same,normalized growth,[28],1.01
same,normalized growth,[10],1.06
same,normalized growth,[29],0.984
same,normalized growth,[30],0.988
same,normalized growth,[31],0.998
same,normalized growth,[32],0.976
same,normalized growth,[24],0.985
